PubChem BioAssay
“And” between values parts separate entries of the source, which are not always exact repeats. Identical values can stand only once. The source made the active and inactive calls. Unless noted, no rule for the calls is given here.

Key:
[1] = test system: Wnt5a (protein binding on small-molecule microarray); test: Wnt5a binders on small-molecule microarray, primary screen, biophysical, 635/667 nm fluorescence (AID 1142); details: 635 nm fluorescence, higher = more signal;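 also: fluorescence read at 667 nm with signal to noise per printed feature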
[2] = cell viability in Huh7 cells, primary screen, cytotoxicity control for HCV replication inhibitor project, CellTiter-Glo luminescence, basal, 48 h (AID 1143); details: Huh7 HCV replicon, higher = more signal, called active from +8 up or from −8 down;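 also: Huh7 hepatoma cells carrying a hepatitis C replication reporter with no stimulus; test concentration not given here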
[3] = P. aeruginosa biofilm formation inhibitors, primary screen, PAO1 strain, BacTiter-Glo luminescence, LB-PBS (AID 1144); details: 12 h, higher = more signal
[4] = CREB reporter modulators without forskolin, primary screen, cell-based, PC12, CRE-LacZ reporter, unstimulated (AID 1145); details: no forskolin, luminescence, 4.5 h, higher = more signal, called active from +8 up or from −8 down
[5] = CREB reporter modulators under forskolin, primary screen, cell-based, PC12, CRE-LacZ reporter, forskolin-stimulated (AID 1146); details: luminescence, 4.5 h, higher = more signal, called active from +8 up or from −8 down;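 also: PC12 cells with 6xCRE LacZ reporter stimulated by forskolin 10 µM; beta-galactosidase reporter signal reflecting CREB driven transcription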
[6] = biological target: Streptavidin (Streptomyces avidinii) (UniProt P22629); test: streptavidin binders on small-molecule microarray, primary screen, artefact control for SMM compound annotation, biophysical, 635/667 nm fluorescence (AID 1147); details: streptavidin binding, higher = more signal;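 also: signal reflects streptavidin binding to arrayed compounds as a control protein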
[7] = small-molecule binders of probe aInhba, primary screen, biochemical, small-molecule microarray, 635/667 nm fluorescence (AID 1148); details: higher = more signal;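 also: score merges 667nm spot fluorescence with signal-to-noise for antibody binding to printed compounds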
Torsin-1A (Homo sapiens) [8] = biological target: Torsin-1A (Homo sapiens) (UniProt O14656); test: torsin A binders from cell lysate, primary screen, small-molecule microarray, wild-type, 635/667 nm (AID 1149); details: COS7 hTOR1A-WT lysate, 635 nm fluorescence, higher = more signal
Torsin-1A (Homo sapiens) [9] = biological target: Torsin-1A (Homo sapiens) (UniProt O14656); test: small-molecule binders of mutant TOR1A in lysate, primary screen, cell lysate, small-molecule microarray, COS7 lysate, 635/667 nm fluorescence (AID 1150); details: COS7 hTOR1A mutant lysate, 635 nm fluorescence, higher = more signal;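 also: score pools 667 nm emission and signal to noise measuring lysate protein binding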
[10] = test system: Sonic hedgehog protein (Shh); test: small-molecule binders of Shh protein, primary screen, biochemical, small-molecule microarray, 635/667 nm fluorescence (AID 1151); details: small-molecule microarray binding, 635 nm fluorescence; higher = more signal;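 also: Shh protein binding to compounds spotted on small-molecule microarray slides; score combines spot fluorescence intensity with signal-to-noise across triplicate slides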
[11] = E. coli DRC41 culture turbidity changes, primary screen, E. coli filamentation inducer project, strain DRC41, OD650, 48 h (AID 1152);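 also: E. coli MC1000 strain DRC41 lacking acrAB efflux pump and sulA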; details: E. coli DRC41 (acrAB sulA), higher = more signal, called active from +8 up or from −8 down
[12] = small-molecule binders of probe aLefty1, primary screen, biochemical, small-molecule microarray, 635/667 nm fluorescence (AID 1153); details: higher = more signal;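 also: score merges spot fluorescence with signal-to-noise ratio from the scanned slide images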
[13] = PSAC antagonists in infected red cells, primary screen, cell-based, P. falciparum Indochina, OD700, 1 h (AID 1154); details: P. falciparum Indochina infected RBC osmotic lysis, higher = more signal, called active from +8 up or from −8 down
[14] = PSAC antagonists in infected red cells, primary screen, cell-based, P. falciparum Indochina, OD700, 2 h (AID 1155);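 also: lysis reports solute entry through the parasite surface anion channel PSAC; channel blockers reduce lysis of infected cells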; details: P. falciparum Indochina infected erythrocytes, osmotic lysis OD700; higher = more signal, called active from +8 up or from −8 down
[15] = osmotic lysis modulators in infected erythrocytes, primary screen, PSAC antagonist project, cell-based, P. falciparum Indochina, OD700, 3 h (AID 1156); details: higher = more signal, called active from +8 up or from −8 down
[16] = PSAC antagonists in infected red cells, primary screen, cell-based, P. falciparum Indochina, OD700, 18 h (AID 1157); details: P. falciparum Indochina infected erythrocytes, osmotic lysis OD700, 18 h; higher = more signal, called active from +8 up or from −8 down
[17] = modulators of S6 phosphorylation in cells, primary screen, cell-based, A549, cytoblot, luminescence, serum-stimulated (AID 1158); details: A549 phospho-S6 cytoblot, 5 h, higher = more signal;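 also: serum-stimulated A549 lung adenocarcinoma cells; signal is phosphorylated S6 detected by cytoblot immunostaining with HRP secondary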
[18] = biological target: NADPH oxidase 2 (Homo sapiens) (UniProt P04839); test: NOX2-dependent H2O2 signal modulators, primary screen, NOX inhibitor project, cell-based, HEK293-NOX2, PMA-stimulated, Amplex Red fluorescence (AID 1159); details: 45 min, higher = more signal, called active from +8 up or from −8 down; also: test concentration not given here
[19] = biological target: NADPH oxidase 4 (Homo sapiens) (UniProt Q9NPH5); test: NOX4-dependent H2O2 signal modulators, primary screen, NOX inhibitor project, cell-based, HEK293-NOX4, tetracycline-induced, Amplex Red fluorescence (AID 1160); details: 45 min, higher = more signal, called active from +8 up or from −8 down
[20] = biological target: NADPH oxidase 5 (Homo sapiens) (UniProt Q96PH1); test: NOX5-dependent H2O2 signal modulators, primary screen, NOX inhibitor project, cell-based, HEK293-NOX5, Amplex Red fluorescence (AID 1161); details: HEK293-NOX5, ionomycin, 45 min, higher = more signal
NADPH oxidase 5 (Homo sapiens), sequence (Q96PH1 whole entry, looked up): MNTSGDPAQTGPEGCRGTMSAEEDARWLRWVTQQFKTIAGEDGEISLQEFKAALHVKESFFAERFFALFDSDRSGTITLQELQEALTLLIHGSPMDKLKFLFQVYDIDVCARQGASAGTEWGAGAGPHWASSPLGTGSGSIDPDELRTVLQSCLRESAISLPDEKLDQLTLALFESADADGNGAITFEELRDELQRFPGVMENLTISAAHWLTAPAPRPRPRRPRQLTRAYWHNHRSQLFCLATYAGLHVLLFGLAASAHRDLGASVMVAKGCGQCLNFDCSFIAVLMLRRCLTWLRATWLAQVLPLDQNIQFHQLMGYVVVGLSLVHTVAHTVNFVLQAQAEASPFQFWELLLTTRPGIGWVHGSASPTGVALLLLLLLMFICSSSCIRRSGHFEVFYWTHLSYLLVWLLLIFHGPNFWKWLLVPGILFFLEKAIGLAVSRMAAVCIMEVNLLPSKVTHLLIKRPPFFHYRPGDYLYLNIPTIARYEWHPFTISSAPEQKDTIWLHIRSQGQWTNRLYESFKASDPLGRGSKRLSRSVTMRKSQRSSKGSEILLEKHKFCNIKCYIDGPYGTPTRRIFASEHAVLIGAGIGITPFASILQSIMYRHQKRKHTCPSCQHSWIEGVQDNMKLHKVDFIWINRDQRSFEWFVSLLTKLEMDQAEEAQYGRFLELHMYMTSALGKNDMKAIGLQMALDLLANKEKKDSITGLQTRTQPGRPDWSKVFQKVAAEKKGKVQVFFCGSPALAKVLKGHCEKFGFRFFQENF

Streptavidin (Streptomyces avidinii), sequence (P22629 whole entry, looked up): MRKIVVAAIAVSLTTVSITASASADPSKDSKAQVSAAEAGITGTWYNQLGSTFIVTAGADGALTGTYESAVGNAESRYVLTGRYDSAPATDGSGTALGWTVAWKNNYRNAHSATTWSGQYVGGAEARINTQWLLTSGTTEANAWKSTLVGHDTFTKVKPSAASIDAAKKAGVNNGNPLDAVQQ
NADPH oxidase 4 (Homo sapiens), sequence (Q9NPH5 whole entry, looked up): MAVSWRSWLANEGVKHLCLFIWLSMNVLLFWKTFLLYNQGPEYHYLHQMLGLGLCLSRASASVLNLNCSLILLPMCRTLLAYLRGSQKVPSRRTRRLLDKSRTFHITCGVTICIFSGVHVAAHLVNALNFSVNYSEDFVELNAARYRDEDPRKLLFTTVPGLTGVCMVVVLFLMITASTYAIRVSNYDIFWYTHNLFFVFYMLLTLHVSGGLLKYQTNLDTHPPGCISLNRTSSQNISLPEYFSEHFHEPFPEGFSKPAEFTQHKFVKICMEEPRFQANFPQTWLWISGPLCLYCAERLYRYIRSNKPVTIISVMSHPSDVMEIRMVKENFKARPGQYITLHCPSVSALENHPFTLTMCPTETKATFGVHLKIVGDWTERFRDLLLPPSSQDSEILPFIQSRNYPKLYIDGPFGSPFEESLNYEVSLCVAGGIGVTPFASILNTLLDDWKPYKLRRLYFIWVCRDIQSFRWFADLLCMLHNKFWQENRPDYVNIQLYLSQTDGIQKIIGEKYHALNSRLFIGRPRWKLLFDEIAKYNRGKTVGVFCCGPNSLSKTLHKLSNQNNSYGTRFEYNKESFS
NADPH oxidase 2 (Homo sapiens), sequence (P04839 whole entry, looked up): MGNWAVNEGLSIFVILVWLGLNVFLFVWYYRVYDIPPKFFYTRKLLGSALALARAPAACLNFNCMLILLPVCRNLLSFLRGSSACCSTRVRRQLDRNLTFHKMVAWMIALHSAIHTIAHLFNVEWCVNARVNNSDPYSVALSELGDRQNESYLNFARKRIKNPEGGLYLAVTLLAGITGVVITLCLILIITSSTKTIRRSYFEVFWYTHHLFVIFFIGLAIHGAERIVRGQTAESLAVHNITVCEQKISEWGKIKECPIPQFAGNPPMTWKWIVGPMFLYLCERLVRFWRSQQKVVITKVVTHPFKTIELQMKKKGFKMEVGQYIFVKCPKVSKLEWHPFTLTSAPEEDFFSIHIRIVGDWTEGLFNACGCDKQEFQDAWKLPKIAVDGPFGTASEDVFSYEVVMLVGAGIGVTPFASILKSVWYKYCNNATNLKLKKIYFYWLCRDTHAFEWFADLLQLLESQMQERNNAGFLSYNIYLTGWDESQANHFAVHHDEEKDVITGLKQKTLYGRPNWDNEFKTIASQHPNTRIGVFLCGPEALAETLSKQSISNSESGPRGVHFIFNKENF
Torsin-1A (Homo sapiens), sequence (O14656 whole entry, looked up): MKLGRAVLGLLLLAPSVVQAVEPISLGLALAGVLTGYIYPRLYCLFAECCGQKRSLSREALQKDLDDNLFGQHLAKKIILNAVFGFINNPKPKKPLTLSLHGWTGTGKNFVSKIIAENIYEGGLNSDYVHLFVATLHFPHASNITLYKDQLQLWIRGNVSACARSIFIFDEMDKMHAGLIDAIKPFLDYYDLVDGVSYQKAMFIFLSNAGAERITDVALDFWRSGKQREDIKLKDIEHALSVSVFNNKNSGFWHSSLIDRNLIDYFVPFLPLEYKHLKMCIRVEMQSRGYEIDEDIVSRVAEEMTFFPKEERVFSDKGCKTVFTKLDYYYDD

| SMILES | composite z-score [1] | z-score [2] | z-score [3] | z-score [4] | z-score [5] | composite z-score [6] | composite z-score [7] | composite z-score (Torsin-1A (Homo sapiens) [8]) | composite z-score (Torsin-1A (Homo sapiens) [9]) | composite z-score [10] | z-score [11] | composite z-score [12] | z-score [13] | z-score [14] | z-score [15] | z-score [16] | z-score [17] | z-score [18] | z-score [19] | z-score [20] |
| --- | --- | --- | --- | --- | --- | --- | --- | --- | --- | --- | --- | --- | --- | --- | --- | --- | --- | --- | --- | --- |
| C=CCN(CCCCC)C(=O)C1N(C(C)(C)CO)C(=O)C2C(C(=O)O)C3C=CC21O3 (stereo not given) | -0.912 and -0.258 | 0.879 (inactive) and 1.06 (inactive) | 1.13 (inactive) and 1.98 (inactive) | -0.0737 (inactive) and -0.484 (inactive) | -0.0682 (inactive) and 0.563 (inactive) | -1.6 and -1.67 | -0.213 and -0.0791 | -3.01 and -1.59 | -2.24 and -1.18 | -0.99 and -0.61 | -0.548 (inactive) and -0.511 (inactive) | -0.717 and -0.18 | -0.632 (inactive) and -0.588 (inactive) | -0.042 (inactive) and -0.318 (inactive) | -0.694 (inactive) and -1.04 (inactive) | -0.281 (inactive) and -0.646 (inactive) | 0.0495 and 2.08 | 1.02 (inactive) and 0.298 (inactive) | -0.188 (inactive) and -0.0857 (inactive) | 0.101 and 0.407 |
| C=CCN(CCCC)C(=O)C(c1cccs1)N(C(=O)/C=C\C(=O)O)c1ccc(CCO)cc1 (stereo not given) | -0.118 and -0.341 | 0.197 (inactive) and 0.617 (inactive) | -0.568 (inactive) and 0.123 (inactive) | -0.0818 (inactive) and 0.195 (inactive) | -0.21 (inactive) and -0.185 (inactive) | -0.874 and -1.49 | -0.195 and -0.331 | -1.2 and -3.21 | -2.35 and -1.52 | -0.463 and -1.18 | 0.369 (inactive) and 0.133 (inactive) | -0.279 and -0.147 | 0.855 (inactive) and 1.03 (inactive) | -0.14 (inactive) and -0.182 (inactive) | 0.517 (inactive) and 0.0377 (inactive) | 0.0866 (inactive) and 0.233 (inactive) | 0.0768 and 0.0738 | 0.377 (inactive) and 0.12 (inactive) | -0.432 (inactive) and -0.518 (inactive) | 1.18 and -0.0206 |
| CC(C)OC(=O)C=C1C[C@@H](c2ccccc2)O[C@@H](c2ccccc2)O1 | 0.706 and 0.731 | -1.4 (inactive) and -2.03 (inactive) | -0.804 (inactive) and -1.18 (inactive) | 0.836 (inactive) and -0.0879 (inactive) | -0.127 (inactive) and 3.16 (inactive) | 1.35 and 1.85 | 0.122 and 0.234 | 1.55 and 1.19 | 1.57 and 1.46 | 1.67 and 0.885 | 0.676 (inactive) and 0.585 (inactive) | -0.0984 and 0.149 | 15.2 (active) and 23.2 (active) | 1.94 (inactive) and 5.46 (inactive) | 0.369 (inactive) | 1.03 (inactive) and 1.37 (inactive) | -0.104 and -0.0136 | -0.124 (inactive) and -0.0606 (inactive) | -0.00431 (inactive) and -1.01 (inactive) | -0.39 and -0.392 |
| CCN1C(=O)[C@H]2[C@H]3[C@H](O)[C@H](O)CC(=NOC)[C@@H]3CC[C@H]2C1=O | -0.254 | 0.359 (inactive) | -1.16 (inactive) | -1.12 (inactive) | -0.154 (inactive) | -0.125 | -0.0762 | -0.477 | -0.115 | -0.13 | -0.589 (inactive) | -0.0654 | 0.637 (inactive) | 0.628 (inactive) | 0.47 (inactive) | 0.269 (inactive) | 0.815 | -0.0884 (inactive) | 0.545 (inactive) | -0.274 |
| C=C[C@@H](C)[C@H](O)c1ccc(O)c2ccccc12 | -0.419 and -0.647 | -2.11 (inactive) and 0.366 (inactive) | -0.14 (inactive) and -0.671 (inactive) | 0.441 (inactive) and -0.272 (inactive) | -0.349 (inactive) and 0.556 (inactive) | -0.984 and -0.766 | -0.224 and -0.233 | -0.595 and -0.309 | -0.518 and -0.45 | 1.96 and 0.17 | 0.687 (inactive) and 0.0364 (inactive) | -0.313 and -0.104 | 1.57 (inactive) and 1.31 (inactive) | 0.651 (inactive) and 0.739 (inactive) | -0.198 (inactive) and -0.13 (inactive) | 0.795 (inactive) and 0.599 (inactive) | 0.166 and 0.217 | -4.9 (inactive) and -4.75 (inactive) | -0.696 (inactive) and -0.723 (inactive) | 1.07 and 1.48 |
| CC(C)=NOC[C@@H](O)COCc1ccco1 | -0.0761 | 0.326 (inactive) | -0.209 (inactive) | -1.71 (inactive) | -0.619 (inactive) | -0.499 | -0.003 | -0.469 | 2.08 | 0.712 | 0.534 (inactive) | 0.843 | 0.159 (inactive) | 0.365 (inactive) | -0.0924 (inactive) | 0.0967 (inactive) | 0.566 | 0.0371 (inactive) | 0.0915 (inactive) | 0.125 |
